# According to PubChem BioAssay AID2322 (Broad Institute, 2010):
# About 120 (0.44%) of roughly 27,000 compounds were called active. The sample holds actives, similar compounds and a random draw of the others, so the mix is not that of the screen. A number with no mark means an inactive call. No stated cut-off is given here; in the data, active means inhibition above about 20%; inconclusive means no clear call, values can overlap the other calls; inactive means below that.
# Biological target: Serine/threonine-protein kinase 33 (Homo sapiens) (UniProt Q9BYT3)
# Sequence (Q9BYT3 whole entry, looked up): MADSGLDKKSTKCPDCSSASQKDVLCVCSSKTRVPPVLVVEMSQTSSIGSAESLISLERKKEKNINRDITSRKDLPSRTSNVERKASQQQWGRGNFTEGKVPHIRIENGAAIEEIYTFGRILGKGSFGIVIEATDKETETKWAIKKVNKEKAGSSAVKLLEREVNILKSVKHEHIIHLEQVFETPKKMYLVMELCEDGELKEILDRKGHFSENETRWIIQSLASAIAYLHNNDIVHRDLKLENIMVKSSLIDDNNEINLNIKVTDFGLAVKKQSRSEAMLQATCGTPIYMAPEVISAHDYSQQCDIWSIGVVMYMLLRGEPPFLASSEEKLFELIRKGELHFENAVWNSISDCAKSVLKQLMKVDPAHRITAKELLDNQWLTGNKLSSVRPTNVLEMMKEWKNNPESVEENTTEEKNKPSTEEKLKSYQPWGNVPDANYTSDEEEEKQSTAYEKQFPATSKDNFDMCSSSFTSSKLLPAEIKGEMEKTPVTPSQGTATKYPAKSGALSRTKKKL
# Experiment: STK33 kinase inhibitors, primary screen, biochemical, luminescence, ADP-Glo, MBP substrate (AID 2322)
# Details: at 12.5 µM, stronger effect = higher value
row,Compound,inhibition
1,C[C@@H]1CN([C@H](C)CO)C(=O)CCCn2nncc2CO[C@@H]1CN(C)S(=O)(=O)c1cccc(C#N)c1,-5.23%
2,CCc1cc(C(=O)OC)c(NC(=S)Nc2ccc(OC)cc2[N+](=O)[O-])s1,2.32%
3,COC(=O)c1ccc(NC(=O)CN(c2ccc(C)c(Cl)c2)S(C)(=O)=O)cc1,-2.86%
4,Cc1nnc(SCC(=O)Nc2cc(C(F)(F)F)ccc2Cl)s1,3.42%
5,COc1ccc(S(=O)(=O)Nc2ccc3c(c2)C(=O)N([C@H](C)CO)C[C@H](C)[C@@H](CN(C)Cc2ccc(-c4ccccc4)cc2)O3)cc1,2.44%
6,COc1ccc([Si](C)(C)[C@@H]2[C@@H](CCO)O[C@]3(C(=O)N(Cc4cccc(N5CCCCC5=O)c4)c4ccccc43)[C@H]2C)cc1,2.11%
7,O=C(NCCN1CCOCC1)C(=O)NCC1COc2ccccc2O1 (configuration not stated),2.08%
8,C[C@@H]1CN([C@@H](C)CO)C(=O)Cc2cc(NC(=O)Nc3ccc4c(c3)OCO4)ccc2O[C@@H]1CN(C)CC1CCCCC1,1.59%
9,COC(=O)c1ccccc1NC(=O)CSc1n[nH]c(-c2ccncc2)n1,2.87%
10,c1ccc(Cn2c3ccccc3c3nnc(SCc4ccc5nonc5c4)nc32)cc1,2.04%
11,CC(C)=CCCC(C)(O)C(O)Cc1cc(C(=O)O)cc(CC=C(C)C)c1O (configuration not stated),-4.79%
12,CC(C)N1C(=O)[C@@]2(Cc3ccccc31)c1ccccc1C(=O)N(C1CCCCC1)[C@H]2c1ccc(CO)cc1,4.98%
13,CC(=O)OC[C@H]1O[C@@H](Oc2c(-c3ccc(O)c(O)c3)oc3cc(O)cc(O)c3c2=O)[C@H](O)[C@@H](O)[C@@H]1O,6.14%
14,O=C(NCc1ccco1)c1ccc2c(c1)C(=O)N(Cc1cccnc1)C2=O,-0.956%
15,C[C@H](CO)N1C[C@H](C)[C@H](CN(C)S(C)(=O)=O)Oc2ncc(C#CCN(C)C)cc2C1=O,3.31%
16,COc1cc(Cl)c(C)cc1NC(=O)CSc1nnnn1-c1ccccc1,-5.72%
17,COc1ccc(-c2cc(C(F)(F)F)n3nc(C(=O)NCCCN4CCOCC4)cc3n2)cc1OC,-3.3%
18,Cc1cc(OCc2nc3ccccc3s2)ccc1NC(=O)c1cccc(F)c1,0.681%
19,COc1cc2c(cc1NC(=O)CN(C)S(=O)(=O)c1ccc(Br)cc1)oc1ccccc12,-2.44%
20,C=CCn1c2ccccc2c2nnc(SCC(=O)N3c4ccccc4Sc4ccccc43)nc21,-0.993%
21,Cc1ccnc(NC(c2cccc(Br)c2)c2ccc3ccc(C)nc3c2O)c1 (configuration not stated),-1.5%
22,O=C(O)CCNS(=O)(=O)c1ccc2c(c1)OCCO2,1.73%
23,COC(=O)c1c(-c2cccnc2)csc1NC(=O)c1cc(-c2ccc(C)o2)nc2ccccc12,9.69%
24,CCc1cc(Br)cc(C)c1NC(=O)CSc1nnc(-c2ccc(Cl)cc2)n1C,3.71%
25,CN1CCN(S(=O)(=O)c2ccc(NC(=O)C3CC=CCC3C(=O)O)cc2)CC1 (configuration not stated),-6.02%
26,COc1ccccc1NC(=O)c1c(NC(=O)c2cccnc2)sc(C)c1C,4.55%

row,Compound,inhibition
1,C[C@H](CO)N1C[C@H](C)[C@H](CN(C)C)Oc2ncc(/C=C/c3ccccc3)cc2C1=O,-3.66%
2,Cc1cccc(C)c1NC(=O)CSc1nc(O)cc(=O)[nH]1,-1.7%
3,CN1C(=O)C(O)(CC(=O)c2ccco2)c2cc([N+](=O)[O-])ccc21 (configuration not stated),1.09%
4,C[C@H]1CN([C@@H](C)CO)C(=O)CCCn2cc(nn2)CO[C@@H]1CN(C)S(=O)(=O)c1ccc(-c2ccccc2)cc1,-9.48%
5,COc1ccc(NC(=O)CN2CCN(S(=O)(=O)c3ccc4ccccc4c3)CC2)cc1,-0.51%
6,CN(CC(=O)Nc1c(F)cccc1F)S(=O)(=O)c1ccc(Cl)cc1,0.176%
7,O=C(CSc1nnc2c(n1)[nH]c1ccccc12)Nc1cccc(C(F)(F)F)c1,0.0503%
8,C[C@@H]1CN([C@@H](C)CO)C(=O)Cc2cc(NC(=O)C3CCCCC3)ccc2O[C@@H]1CN(C)Cc1ccncc1,0.459%
9,O=C(CCn1nc(-c2ccc(Cl)cc2)c2ccccc2c1=O)Nc1ccc(Br)cc1,-3.22%
10,COc1ccc(C(=O)N(Cc2nc(-c3ccccc3)no2)C(C)C)cc1[N+](=O)[O-],-9.54%
11,COc1ccc(N2C(=O)CC(SCC(=O)Nc3ccccc3F)C2=O)cc1 (configuration not stated),0.679%
12,CC(=O)Nc1ccc(S(=O)(=O)NC2(C(F)(F)F)C(=O)N(Cc3ccc(F)cc3)C3=C2C(=O)CC(C)(C)C3)cc1 (configuration not stated),-0.346%
13,C[C@@H]1CN([C@@H](C)CO)C(=O)CCCn2cc(nn2)CO[C@@H]1CN(C)S(=O)(=O)c1ccccc1C#N,-7.04%
14,CN(CC(=O)Nc1ccc(Cl)c(Cl)c1)S(=O)(=O)c1ccc2ccccc2c1,0.105%
15,Cc1cc(Cl)ccc1NC(=O)CN(c1ccc(Cl)c(Cl)c1)S(C)(=O)=O,-1.61%
16,Cc1ccc2nc(-c3ccc(Cl)c(NC(=O)COc4ccc(Br)cc4)c3)oc2c1,0.49%
17,Cc1ccc(-c2nc(S(=O)(=O)c3ccc(Br)cc3)c(SCC(N)=O)o2)cc1,4.38%
18,C[C@H](CO)N1C[C@H](C)[C@H](CN(C)S(=O)(=O)c2cccc(F)c2)OCc2cnnn2CCCC1=O,1.75%
19,Cc1noc(C)c1S(=O)(=O)Nc1ccc2c(c1)CC(=O)N([C@@H](C)CO)C[C@H](C)[C@@H](CN(C)S(=O)(=O)c1cn(C)cn1)O2,1.65%
20,C[C@@H]1CN([C@H](C)CO)C(=O)Cc2cc(NC(=O)Nc3ccc4c(c3)OCO4)ccc2O[C@@H]1CN(C)C(=O)Nc1ccccc1,0.707%
21,COc1ccc(C)cc1S(=O)(=O)N1CCCC(C(=O)Nc2ccccc2C(F)(F)F)C1 (configuration not stated),1.43%
22,Cc1ccc2oc3c(c(=O)c2c1)C(c1ccc([N+](=O)[O-])cc1)N(CCCN1CCOCC1)C3=O (configuration not stated),-0.738%
23,CCN(CC)C(=O)c1ccc(O)c(OC)c1,1.6%
24,Cc1noc(C)c1S(=O)(=O)Nc1ccc2c(c1)CC(=O)N([C@H](C)CO)C[C@@H](C)[C@@H](CN(C)Cc1ccc(C(=O)O)cc1)O2,0.587%
25,CN(CC(=O)Nc1ccc(F)cc1)S(=O)(=O)c1ccccc1,-1.62%
26,COc1ccc(NC(=O)CSc2nnc(-c3ccc(Br)cc3)n2C)cc1,-2.11%

row,Compound,inhibition
1,Cc1ccc(NC(=O)COc2ccccc2C)c([N+](=O)[O-])c1,0.544%
2,COc1c(O)cc2oc(-c3ccc(O)c(O)c3)cc(=O)c2c1O,39.8% (active)
3,C(=C\c1nn2c(C3COc4ccccc4O3)nnc2s1)/c1ccccc1 (configuration not stated),-1.1%
4,CCOc1c(S(=O)(=O)NCc2cccnc2)ccc(Cl)c1Cl,3.15%
5,S=c1cc(-c2ccccc2)oc(-c2ccccc2)c1,9.05%
6,COc1ccc(NC(=O)O[C@@H](c2ccc(OCCO)cc2)[C@@H](C)CCO)cc1,0.388%
7,CS(=O)(=O)N(CC(=O)Nc1ccc(F)cc1F)c1cc(Cl)c(Cl)cc1Cl,-1.13%
8,COC(=O)c1cc(OC)c(OC)cc1NC(=O)COc1ccc(Cl)cc1,-1.45%
9,CC(C)[C@H](CO)Nc1nc(Nc2cc(N)cc(Cl)c2)c2ncn(C(C)C)c2n1,89.6% (active)
10,COc1cccc(-c2cnc3c(c2)C(=O)N([C@H](C)CO)C[C@H](C)[C@H](CN(C)Cc2ccncc2)O3)c1,-1.09%
11,O=C(CSc1nnc(-c2cccs2)n1-c1ccccc1Cl)Nc1cccc(C(=O)O)c1,-0.392%
12,O=C(COc1ccc2c(=O)c(-c3ccccc3)coc2c1)Nc1ccc(F)cc1,1.18%
13,Cc1ccc([N+](=O)[O-])cc1NC(=O)CSc1nnc(-c2ccncc2)n1C,-0.493%
14,CC(=O)c1cccc(N(CC(=O)Nc2ccccc2C(F)(F)F)S(C)(=O)=O)c1,0.774%
15,Cc1cc(C)cc(NC(=O)CSc2nnc(-c3ccncc3)n2-c2ccccc2)c1,-3.15%
16,O=C(CSc1nnc(-c2ccccc2Cl)n1-c1ccccc1)Nc1ccc([N+](=O)[O-])cc1,1.7%
17,c1ccc(-n2c(SCc3nc4ccccc4s3)nnc2-c2ccncc2)cc1,1.5%
18,Cc1ccc2nc(-c3ccncc3)cc(C(=O)NCc3ccccn3)c2c1,-5.08%
19,C[C@H]1CN([C@@H](C)CO)C(=O)CCCn2nncc2CO[C@H]1CN(C)Cc1ccc2c(c1)OCO2,5.15%
20,O=[N+]([O-])c1ccccc1-c1ccc(CN2CCN3CCCC3C2C2CCCCC2)o1 (configuration not stated),-1.45%
21,COc1cccc(NC(=O)N(C)C[C@@H]2OCc3cn(nn3)CCCC(=O)N([C@@H](C)CO)C[C@H]2C)c1,-4.73%
22,COc1ccc(N(CC(=O)Nc2ccc(F)c(F)c2)S(C)(=O)=O)cc1OC,0.788%
23,C[C@H]1CN([C@@H](C)CO)C(=O)CCCn2nncc2CO[C@@H]1CN(C)S(=O)(=O)c1cccc(C#N)c1,4.45%
24,CCOC(=O)c1sc(NC(=O)c2cc(C)on2)c(C(=O)OCC)c1C,-1.02%
25,Cc1ccc(CN(C)C[C@H]2OCc3cn(nn3)CCCC(=O)N([C@@H](C)CO)C[C@H]2C)cc1,3.49%
